Laboratory results as given in PubChem BioAssay AID485281 (National Center for Advancing Translational Sciences (NCATS), 2010).
About 260 (0.074%) of roughly 350,000 compounds were called active. Not shown: some 8% with an inconclusive outcome. The call rests on the fitted dose curve; in most records, active means well fitted inhibition curve with a large enough effect; inconclusive means small, poorly fitted or top-dose-only effect; inactive means no such curve, though single readings can be large or run the other way. The full list was thinned out, with actives kept by preference.

Target: Ferritin light chain (Equus caballus) (UniProt P02791)
Test: qHTS Assay for Identification of Novel General Anesthetics; further: nearly all actives have a fitted effect of over 20% in size
Details: apoferritin/1-aminoanthracene competitive binding, fluorescence; series mostly up to 77.5 µM; activity change, negative = displacement: at the top concentration
In short: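 Concentration-response curves derived by four-parameter Hill fitting of normalized fluorescence, where compounds displaced 1-AMA from 10 uM horse apoferritin following a brief 10 min room-temperature incubation; propofol titration acted as positive control.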
On the % scale 0 is the no-effect control and ±100 the full control effect; potency means the concentration at half of the fitted maximal effect.

Sequence of Ferritin light chain (Equus caballus) (P02791 2-175 limits assumed): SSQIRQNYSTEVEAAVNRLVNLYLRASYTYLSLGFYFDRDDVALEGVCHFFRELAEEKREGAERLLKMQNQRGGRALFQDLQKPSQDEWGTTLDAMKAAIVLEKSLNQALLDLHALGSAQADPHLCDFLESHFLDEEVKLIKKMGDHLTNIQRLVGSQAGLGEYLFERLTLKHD

Compound	activity change, negative = displacement	Potency
CCOCCCn1c(SCC(=O)Nc2ccc(CC)cc2)nc2ccccc2c1=O	-9.21% (inactive)	
Nc1ccc(C(=O)OCC(=O)NC2CCS(=O)(=O)C2)cc1[N+](=O)[O-] (stereo unspecified)	-8.39% (inactive)	
O=C(NCC(c1cccnc1)N1CCc2ccccc21)c1cccc(C(F)(F)F)c1 (stereo unspecified)	-10% (inactive)	
Cc1c(NC(=S)NCc2ccc(F)cc2)cccc1[N+](=O)[O-]	-8.7% (inactive)	
O=C(CCc1nc(CN2CCN(S(=O)(=O)c3ccc(Br)cc3)CC2)no1)N1CCCCC1	-9.1% (inactive)	
c1cnc(NC2C3CC4CC(C3)CC2C4)nc1 (stereo unspecified)		5.62 µM (active)
O=C1CCCc2cc(S(=O)(=O)N3CCCC(C(=O)NCc4ccccc4)C3)ccc2N1 (stereo unspecified)	-3.62% (inactive)	
CCCn1c2ccccc2c2cnn(CC(=O)N(C)c3ccccc3CC)c(=O)c21	90.4% (inactive)	
CCc1cccc(NC(=O)CSc2nccn2C)c1	-12.6% (inactive)	
COc1ccc(-c2cn3c(C)c(C(=O)Nc4cc(C)cc(C)c4)sc3n2)cc1	1.93% (inactive)	
Cc1cccc2nc(-c3ccc(Cl)s3)c(Nc3ccc4c(c3)OCCO4)n12	58.8% (inactive)	
CCOC(=O)c1ccc(CN(Cc2ccccc2)S(=O)(=O)c2ccc(Cl)cc2)cc1	52.1% (inactive)	
Cc1ccc(NC(=O)CSc2nc3c([nH]c4ccccc43)c(=O)n2-c2ccccc2)c(C)c1		inactive
COc1ccc(CNC(=O)CCc2c(C)nn(-c3ccc(N4CCCC4)nn3)c2C)cc1	-8.08% (inactive)	
COc1ccc(CCNC(=O)CCCCn2c(=O)c3ccccc3n(Cc3ccccc3C)c2=O)cc1OC	23.4% (inactive)	
CCOC(=O)CN1C(C(=O)c2ccccc2)=C(OC(=O)C(C)(C)C)c2ccccc2S1(=O)=O	-5.44% (inactive)	
c1ccc2c(NC3C4CC5CC(C4)CC3C5)nc(N3CCOCC3)nc2c1 (stereo unspecified)	89.7% (inactive)	
Cc1nccn1CCCNC(=O)CC1C(=O)NCCN1Cc1ccc(Cl)c(F)c1 (stereo unspecified)	-5.87% (inactive)	
COc1ccc(-c2nc3nc(C)cc(C)n3c2Nc2c(C)cccc2C)cc1	275% (inactive)	
Cc1ccc2nc(-c3ccc(C)c(NC(=O)Cc4ccccc4)c3)oc2c1	-0.615% (inactive)	
CC(C)c1ccc(NC(=O)Cn2c3ncccc3c(=O)n2-c2ccccc2)cc1	2.35% (inactive)	
Cc1cccc(C(=O)Nc2ccc(S(=O)(=O)N3CCCCC3c3cccnc3)cc2)c1 (stereo unspecified)	8.01% (inactive)	
COc1ccc(-c2noc(-c3ccc(N4CCN(c5ccccc5)CC4)c([N+](=O)[O-])c3)n2)cc1OC	-8.01% (inactive)	
COc1ccc(C)cc1NC(=O)COCc1cc(-c2cccs2)on1	3.35% (inactive)	
CCOC(=O)c1cnc2c(C)cc(C)cc2c1Nc1ccc(N2CCOCC2)cc1	-13.5% (inactive)	
C=CC(=O)c1ccc2ccccc2c1		17.8 µM (active)

Compound	activity change, negative = displacement	Potency
Cc1ccccc1CNC(=O)C(=O)NCC(c1cccs1)S(=O)(=O)c1cccs1 (stereo unspecified)	46.9% (inactive)	
CN(C(=O)CSc1nc2ccccc2n1Cc1ccccc1C#N)c1ccccc1	78.3% (inactive)	
Cc1ccc2occ(/C=N/NC(=O)c3ccccc3C)c(=O)c2c1		25.1 µM (active)
CCCSc1nsc(N)n1	-16.3% (inactive)	
COCCNS(=O)(=O)c1cc(-c2nn3c(C)nnc3c3ccccc23)ccc1C	-12.8% (inactive)	
Cc1cc(OCC(=O)NCC2(N(C)C)CCCCC2)cc(C)c1Cl	-9.9% (inactive)	
COc1ccccc1N1CCN(CCCNC(=O)c2cnn(-c3ccccc3Cl)c2C2CCN(C(=O)OC(C)(C)C)CC2)CC1	-12.6% (inactive)	
CCOC(=O)C1CCN(c2csc3ccc(C)cc3c2=O)CC1	-6.57% (inactive)	
CC(=O)N1CCCc2cc(S(=O)(=O)N3CCC(C(=O)NCc4ccc(C)cc4)CC3)ccc21	-10.5% (inactive)	
CCc1ccc(NC(=O)c2sc3nc4c(cc3c2N)CN(CC)CC4)cc1	-8.24% (inactive)	
Cc1ccc(SCC(=O)Nc2ccc3oc(-c4ccccc4F)nc3c2)cc1	-11.2% (inactive)	
O=C(CSc1nc(-c2cccc(F)c2)[nH]c1-c1ccccc1)Nc1ccc2c(c1)OCO2	37.9% (inactive)	
Cc1ccc(S(=O)(=O)NCCc2nnc3ccc(SCc4cccnc4)nn23)cc1	-11.4% (inactive)	
COc1cc(OC)c(C(=O)N2CCCC2)cc1OC	-10.8% (inactive)	
Cc1c(Br)cc(C(=O)N2CCCCCC2)c(C)c1C		10 µM (active)
CCOc1ccc(CN2CCNC(=O)C2CC(=O)NCCCC2CCCC2)cc1 (stereo unspecified)		31.6 µM (active)
O=C(CCc1nc(CN2CCN(S(=O)(=O)c3ccc(Cl)cc3)CC2)no1)N1CCCCC1	8.4% (inactive)	
CCOCCc1nn2c(=O)cc(COC(=O)CNC(=O)c3ccc(C(C)(C)C)cc3)nc2s1	-16.9% (inactive)	
COc1ccc(C2Sc3ccccc3NC3=C2C(=O)c2ccccc23)c(OC)c1OC (stereo unspecified)	-0.239% (inactive)	
CCN(CC)c1ccc(NC(=O)CN2CCN(CC(=O)Nc3ccc(Cl)cc3)CC2)cc1	-11% (inactive)	
Cc1ccc(-c2nnc(SCC(=O)NCc3ccccc3)nc2-c2ccc(C)cc2)cc1	-7.43% (inactive)	
Nc1nonc1C(=O)NCCc1ccccc1		17.8 µM (active)
Cc1ccc(-n2ncc3c(NCCCn4ccnc4)ncnc32)cc1Cl	-2.7% (inactive)	
CCN(CCCNC(=O)c1ccc(Sc2ccc(C)cc2)c(NC(C)=O)c1)c1cccc(C)c1	8.6% (inactive)	
CC1=C(C(=O)OCC2CCCCC2)C(c2c(F)cccc2Cl)CC(=O)N1 (stereo unspecified)	-17.3% (inactive)	
CCOc1ccc(C(=O)/C=C/c2cn(CC(O)CN3CCCCCC3)c3ccccc23)cc1 (stereo unspecified)	-7.92% (inactive)	

Compound	activity change, negative = displacement	Potency
O=C(O)c1ccccc1-c1ccccc1C(=O)NCCc1ccccc1	-2.83% (inactive)	
CCOc1ccc(NC(=O)c2c(NC(=O)Cc3ccccc3)sc3c2CCCCC3)cc1	-5.25% (inactive)	
CCCCc1nn2c(=O)cc(COC(=O)c3ccc(NC(=O)c4ccccc4C)cc3)nc2s1	-0.216% (inactive)	
Cc1ccc(Cl)cc1NC(=O)C(C)n1nnc2sc(-c3ccccc3)cc2c1=O (stereo unspecified)	6.14% (inactive)	
CC(Nc1ccc(-c2nc(-c3ccco3)no2)cc1[N+](=O)[O-])c1ccccc1 (stereo unspecified)	-15.1% (inactive)	
Cc1ccc(C)c(NC(=O)CSC2=Nc3ccccc3N=C(c3ccc(F)cc3)C2)c1	-1.36% (inactive)	
CCN(CC)S(=O)(=O)c1nnc(NC(=O)COc2ccccc2Cl)s1	-19.9% (inactive)	
CCOC(=O)c1ccc(NC(=O)c2c(NCc3cccs3)sc3c2CCCC3)cc1	7.21% (inactive)	
CCCn1c2ccccc2c2cnn(CC(=O)N(CC)c3cc(C)ccc3C)c(=O)c21	-5.87% (inactive)	
Cn1cc(S(=O)(=O)N2CCCCCC2)cc1C(=O)N1CCN(c2ccc(F)cc2)CC1	-7.65% (inactive)	
COc1ccc(C2C(=O)N(C3CCCCC3)CC(=O)N2Cc2ccccc2Cl)cc1OC (stereo unspecified)	-5.68% (inactive)	
O=c1cc(-c2ccccc2)n2c(SCc3ccccc3)nnc2[nH]1	44% (inactive)	
COc1ccc2[nH]c3c(c2c1)CCN(C(=O)CCC1CCCC1)C3c1ccc(F)cc1 (stereo unspecified)	9.86% (inactive)	
O=C(CC1C(=O)NCCN1Cc1ccc(-c2ccccc2)cc1)NCC1CCOCC1 (stereo unspecified)	-9.06% (inactive)	
COc1ccc(OCC(=O)Nc2cccc(C(=O)OCc3cc(=O)n4nc(C)sc4n3)c2)cc1	52.4% (inactive)	
O=C(NCc1ccc(F)cc1)c1ccc(Cn2c(SCc3ccc(F)cc3)nc3cccnc32)cc1	-5.12% (inactive)	
CCCOc1ccc(C2c3c(oc4cc(C)c(C)cc4c3=O)C(=O)N2CCCN2CCOCC2)cc1 (stereo unspecified)		35.5 µM (active)
O=C(NCCNc1ccccc1[N+](=O)[O-])c1ccccc1F	-17.2% (inactive)	
CC1Cc2ccccc2N1C(=O)CSc1nc2ccccc2o1 (stereo unspecified)	-12.6% (inactive)	
Cc1cccc(NC(=O)C2CCN(S(=O)(=O)c3c(C)noc3/C=C/c3ccco3)CC2)c1	-8.73% (inactive)	
O=S(=O)(c1ccccc1)c1nc(-c2ccc(Cl)cc2Cl)oc1N1CCCCC1	643% (inactive)	
CC(=O)c1cccc(NC(=O)c2nc(-c3ccccc3)n(-c3cccc(C)c3)n2)c1	-12% (inactive)	
O=C(Cn1cc(SCc2cccc(Cl)c2)c2ccccc21)N1CCCCC1	38.8% (inactive)	
Cc1cc(=O)[nH]c(SCC(=O)N2c3ccccc3CC2C)n1 (stereo unspecified)		14.1 µM (active)
CCOC(=O)c1scc(-c2ccccc2)c1S(=O)(=O)Nc1ccccc1F	57.3% (inactive)	
CCOC(=O)Cn1c(=O)n(C2CCCCC2)c2nc(-c3cccc(OC)c3)nc(C(N)=O)c21	8.75% (inactive)	

Compound	activity change, negative = displacement	Potency
CC1Cc2ccccc2N1C(=O)CSc1nnc(C2CC2)n1C (stereo unspecified)	-5.61% (inactive)	
COc1ccc(N(CC(=O)NCCc2ccc(Cl)cc2)S(=O)(=O)c2c(C)nn(C)c2C)cc1	-5.18% (inactive)	
Cc1c(-c2nsc(NC(=O)c3cccc(Cl)c3)n2)nnn1-c1ccccc1C(F)(F)F	-23.3% (inactive)	
COc1ccc(-n2ccn(CC(=O)Nc3ccc(C)c(C)c3)c(=O)c2=O)cc1OC	-4.83% (inactive)	
CN1C(=O)c2ccccc2Sc2ccc(NC(=O)Cc3ccc(Cl)cc3)cc21	-9.63% (inactive)	
COc1ccc(Nc2cc(C(=O)NCCCN(C)c3ccccc3)c3ccccc3n2)c(OC)c1	50% (inactive)	
COc1cc(OC)c(NC(=O)N2CC3CCCN3c3ccccc32)cc1Cl (stereo unspecified)	-13.5% (inactive)	
CCc1cccc(C)c1NS(=O)(=O)c1ccc(-c2cc(C)no2)s1	3.74% (inactive)	
COc1cc(C(=O)Nc2ccc(-n3c(C)nc4ccccc4c3=O)cc2)cc(OC)c1OC	5.65% (inactive)	
CCCCN(CC)C(=O)c1c[nH]c2ccc(S(=O)(=O)Nc3cccc(OC)c3)cc2c1=O	-15.8% (inactive)	
Cc1nc2nc(NCc3cccc(Br)c3)[nH]n2c(=O)c1Cc1ccccc1	-2.1% (inactive)	
COc1ccc(N2CCN(S(=O)(=O)c3ccc(-c4coc(C)n4)cc3)CC2)cc1	-0.187% (inactive)	
NC(=O)Nc1ccccc1C(=O)NCCc1ccccc1	6.37% (inactive)	
Cc1cc(=O)n(CC(=O)Nc2cccc([N+](=O)[O-])c2)c(-n2nc(C)cc2C)n1	-3.5% (inactive)	
CCN1CCN(c2ncc3c(n2)CC(c2ccccc2O)CC3=O)CC1 (stereo unspecified)	-14.1% (inactive)	
Cc1cc(F)ccc1NC1(c2ccccc2)C(=O)c2ccccc2C1=O	-6.15% (inactive)	
Cc1cc(C)cc(-n2ccnc2SCC(=O)Nc2nc3ccccc3s2)c1	60.5% (inactive)	
COc1cccc(Cn2c(SCc3ccc(C(=O)N4CCC(C)CC4)cc3)nc3ccncc32)c1	72.3% (inactive)	
Cc1ccc2nc(CN3CCN(S(=O)(=O)c4ccc(C)c(C)c4)CC3)oc2c1	-10.2% (inactive)	
Cn1c(SCC(=O)N2CCCc3ccccc32)ncc(C(=O)Nc2ccc(F)cc2)c1=O	-15.9% (inactive)	
O=S(=O)(NCCc1nnc2ccc(SCc3ccc(Cl)cc3Cl)nn12)c1ccccc1		17.8 µM (active)
COc1ccc(NC(=O)CSc2nccn2Cc2ccc3c(c2)OCO3)cc1	-10.6% (inactive)	
COc1ccc(CNC(=O)Cc2coc3ccc(C(C)C)cc23)cc1	3.71% (inactive)	
